PubChem BioAssay (NCATS)
Results filed as inconclusive are left out. Active and inactive are the calls of the source. Unless noted, calls follow the shape of the dose curve; as a rule, active = well fitted curve in the direction sought with a large enough effect; inconclusive = small, poorly fitted or top-dose-only effect, or another doubt; inactive = no such curve, though single readings can be large; an effect the other way counts as inactive or inconclusive.

Experiments:
[1] = target: Lysosomal acid glucosylceramidase (Homo sapiens) (UniProt P04062); experiment: Glucocerebrosidase-p2 (AID 348; in the data active = potency below about 10 µM; also: potency is read from the fitted curve at half-maximal effect); settings: purified GBA, blue fluorogenic substrate, 40 min
Summary of the method: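 Compounds titrated from 0.6 nM upwards against 0.2 nM enzyme in pH 5.9 citric acid/KH2PO4, taurocholate, tween-20; blue fluorogenic substrate 80 uM, 40 min room temperature, stopped and read Ex 365/Em 440 for AC50.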

[2] = AP1 Signaling Pathway (AID 357; active = well fitted curve in either direction with a large enough effect, not every such curve was filed as active;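 also: ME-180 reporter cells stimulated with EGF at its EC50 level; % is scaled to controls: 0 for no effect and ±100 for the full control effect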); settings: ME-180 AP-1-bla reporter, EGF-induced, beta-lactamase ratio, 5 h; at 7.69 µM (top of the series) unless noted
Summary of the method: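 Beta-lactamase reporter under AP-1 response element, ME-180 background. Stimulus: EC50 EGF. Compound exposure 5 h, 37 °C. Detection: CCF4, 2.5 h RT, 460/530 nm. Values: AC50 from titration.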

[3] = target: Cytochrome P450 1A2 (Homo sapiens) (UniProt P05177); experiment: p450-cyp1a2 (AID 410; calls by dose curve; also: potency is read from the fitted curve at half-maximal effect); settings: recombinant CYP1A2, luciferin-ME demethylation, luminescence; series mostly up to 57 µM
Summary of the method: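 20nM CYP1A2 with 100uM Luciferin-ME (at Km) in 100mM KPO4; compound preincubated 10 min, NADPH regeneration added, 60 min at room temperature. Luciferin quantified by luminescence after detection reagent; normalized to 57 uM furafylline.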

[4] = NFAT Signaling Pathway (AID 444; active = well fitted curve in either direction with a large enough effect, not every such curve was filed as active;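 also: carbachol stimulus at about its EC50 of 1 µM final; % is scaled to controls: 0 for no effect and ±100 for the full control effect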); settings: Jurkat NFAT-bla M1, carbachol, beta-lactamase ratio, 5 h; at 7.69 µM (top of the series) unless noted
Summary of the method: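 Jurkat cells carrying an NFAT-driven β-lactamase reporter and co-transfected muscarinic M1 receptor were treated with compound plus carbachol (1 uM final, an EC50 level) for 5 h at 37 °C. CCF4 loading followed for 1 h at RT; 460/530 nm ratio gave %activity.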

[5] = Stat Signaling Pathway (AID 446; active = well fitted curve in either direction with a large enough effect, not every such curve was filed as active;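 also: ME-180 cervical cancer cells given 40 pM IL-6 alongside compound; SIE-controlled beta-lactamase reporter measured as 460/530 nm FRET emission ratio; % is scaled to controls: 0 for no effect and ±100 for the full control effect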); settings: ME-180 SIE beta-lactamase reporter, IL-6 stimulated, 5 h; at 7.69 µM (top of the series) unless noted
Summary of the method: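 Screening format detects activators and inhibitors alike: ME-180 SIE-bla cells stimulated at 40 pM IL-6 for 5 hrs with compound, then dual-emission beta-lactamase read at 405 nm excitation.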

[6] = target: Glucocorticoid receptor (Homo sapiens) (UniProt P04150); experiment: GR-GFP Redistribution (AID 450;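 active = compounds whose dose series gives a full or clear partial fitted curve of increased nuclear translocation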; also: potency is read from the fitted curve at half-maximal effect); settings: U2OS GR-GFP nuclear translocation, laser cytometry, 2 h
[7] = target: Glucocorticoid receptor (Homo sapiens) (UniProt P04150); experiment: GR-EFC Redistribution (AID 451; calls by dose curve; also: potency is read from the fitted curve at half-maximal effect); settings: CHO-K1 GR-EFC translocation, beta-gal luminescence, 2 h
Summary of the method: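 CHO-K1 cells stably expressing nuclear-localized β-gal enzyme acceptor and GR fused C-terminally to the enzyme donor fragment; ligand-driven nuclear translocation restores β-gal by complementation. Compounds titrated up to 46 uM final, 2 h at 37 °C; luminescence read.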

[8] = target: Mitogen-activated protein kinase 10 (Mus musculus) (UniProt Q61831); experiment: JNK3 AlphaScreen Assay (AID 530; active = well fitted curve in either direction with a large enough effect, not every such curve was filed as active;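 also: kinase came from lysate of stimulated human HepG2 cells; signal reports phosphorylation of biotinylated GST-cJun 1-79 at Ser73 with 10 µM ATP; % is scaled to controls: 0 for no effect and ±100 for the full control effect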); settings: JNK3 lysate, c-Jun phosphorylation; series mostly up to 57.1 µM
Summary of the method: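 Inhibitors reduce antibody binding to phosphorylated biotin-cJun, lowering AlphaScreen luminescence. Lysates from HepG2 cells pre-activated by IL-1beta plus TNF-alpha supplied JNK3; compounds were titrated.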

[9] = target: 3',5'-cyclic-AMP phosphodiesterase 4B (Homo sapiens) (UniProt Q07343); experiment: qHTS Assay for Inhibitors of PDE-IV (AID 607; active = well fitted activation curve with a large enough effect in the main read-out, with a control signal flat, not every such curve was filed as active; also: % of control where 0% means no effect); settings: HEK293 ACTOne CNG channel cells, membrane potential fluorescence; series mostly up to 22.9 µM
Summary of the method: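 The readout is membrane depolarisation from a cAMP-sensing CNG channel, detected with a potential dye at ex 535/em 590. Cells were HEK293-derived (endogenous PDE-IV) at 1000 cells/well, titrated up to 22.9 uM final.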

[10] = target: Cytochrome P450 3A4 (Homo sapiens) (UniProt P08684); experiment: qHTS Assay for Activators of Cytochrome P450 3A4 (AID 885); settings: recombinant CYP3A4, Luciferin-PPXE luminescence, 60 min; series mostly up to 57.1 µM; also: nearly all actives have a fitted effect of over 65% in size
Summary of the method: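 Steps: enzyme/substrate mix dispensed; compound added, 10 min RT; NADPH regeneration solution added, 60 min RT; luciferin detection buffer stops reaction; 20 min later luminescence measured.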

[11] = qHTS Assay for Lipid Storage Modulators (AID 1519; calls by dose curve); settings: Drosophila S3 cells, BODIPY lipid droplet/cell ratio, laser cytometry, cells loaded with oleic acid; for activity change, negative = inhibition: at 57.5 µM (top of the series)
Summary of the method: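 Cells seeded at 5,000 per well were treated with compounds over a concentration series and loaded with oleic acid (400 uM, as added). Lipid droplet fluorescence (488 nm excitation, 500-530 nm channel) was read by laser-scanning cytometry and normalized to 20 uM Triacsin C.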

[12] = target: Dual specificity protein kinase CLK4 (Homo sapiens) (UniProt Q9HAZ1); experiment: qHTS Assay for Inhibitors of CDC-like Kinase 4 (Kinase-Glo Assay) (AID 1770); settings: recombinant Clk4, Kinase-Glo ATP depletion luminescence; series mostly up to 66.7 µM; also: nearly all actives have a fitted effect of over 65% in size; also: potency is read from the fitted curve at half-maximal effect
Summary of the method: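 Clk4 25 nM, RS peptide 100 uM, ATP 1 uM, pH 7.5 Tris, 10 mM MgCl2, 2.5 mM DTT; 4.5 h RT; ATP depletion read by Kinase-Glo luminescence.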

[13] = target: Dual specificity protein kinase CLK4 (Homo sapiens) (UniProt Q9HAZ1); experiment: qHTS Assay for Inhibitors of CDC-like Kinase 4 (ADP-Glo Assay) (AID 1771); settings: recombinant CLK4, ADP-Glo luminescence; series mostly up to 80 µM; also: nearly all actives have a fitted effect of over 70% in size; also: potency is read from the fitted curve at half-maximal effect
Summary of the method: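 25 nM Clk4 with 100 uM RS repeat peptide and 1 uM ATP (final) in buffer with 2 mM MgCl2, 0.5 mM EGTA, 2.5 mM DTT, 0.01% Triton X-100; 1 h at room temperature; ADP-Glo luminescence for ADP formed.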

[14] = target: Ubiquitin carboxyl-terminal hydrolase 1 (Homo sapiens) (UniProt O94782); experiment: Inhibitors of USP1/UAF1: Pilot qHTS (AID 504865); settings: purified USP1/UAF1, Ub-rhodamine cleavage fluorescence; series mostly up to 54.9 µM;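 also: rhodamine fluorescence freed from ubiquitin-rhodamine substrate followed over time; top concentration of the series differs between compounds; % is scaled to controls: 0 for no effect and ±100 for the full control effect; nearly all actives have a fitted effect of over 35% in size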
Summary of the method: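 Enzyme-free wells gave the negative control, while test wells held 1nM USP1/UAF1 preincubated with compound for 15 min at room temperature. Ub-Rho at 150nM final started the reaction, and fluorescence at 480/540 nm was recorded kinetically.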

[15] = target: Cytochrome P450 2C19 (Homo sapiens) (UniProt P33261); experiment: qHTS Assay for Inhibitors and Substrates of Cytochrome P450 2C19 (AID 899); settings: recombinant CYP2C19, luciferin-H EGE luminescence; series mostly up to 57.1 µM; also: potency is read from the fitted curve at half-maximal effect; nearly all actives have a fitted effect of over 60% in size
Summary of the method: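 NADPH-dependent conversion of Luciferin-H EGE (10uM, at KM) by 5nM enzyme in 50mM KPO4, 60 min at 37C following 10 min compound preincubation. Stopped with luciferin detection buffer; luminescence read after 20 min.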

[16] = target: Cytochrome P450 3A4 (Homo sapiens) (UniProt P08684); experiment: qHTS Assay for Inhibitors and Substrates of Cytochrome P450 3A4 (AID 884); settings: recombinant CYP3A4, Luciferin-PPXE luminescence; series mostly up to 57.1 µM; also: nearly all actives have a fitted effect of over 50% in size; also: potency is read from the fitted curve at half-maximal effect
Summary of the method: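 20 nM human CYP3A4 with 25 uM Luciferin-PPXE (at KM) in 200 mM KPO4, preincubated 10 min with compound; NADPH regeneration started a 60 min RT reaction. Luciferin detected by luminescence, normalized to 57 uM ketoconazole as full inhibition.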

[17] = target: Dual specificity protein kinase CLK4 (Homo sapiens) (UniProt Q9HAZ1); experiment: qHTS Assay for Inhibitors of CDC-like Kinase 4 (ADP-FP Assay) (AID 1795); settings: Transcreener ADP fluorescence polarization; series mostly up to 50 µM;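 also: recombinant human CLK4 phosphorylating RS repeat peptide at 1 µM ATP; % is scaled to controls: 0 for no effect and ±100 for the full control effect; nearly all actives have a fitted effect of over 60% in size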
Summary of the method: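 Kinase activity was followed as ADP output, converted from fluorescence polarization with a calibration curve. Reactions ran one hour at low ATP (1 uM) with RS peptide substrate.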

[18] = measured here: cell count channel max response
[19] = measured here: lipid channel max response

Chain of Cytochrome P450 1A2 (Homo sapiens) (P05177 whole entry, looked up): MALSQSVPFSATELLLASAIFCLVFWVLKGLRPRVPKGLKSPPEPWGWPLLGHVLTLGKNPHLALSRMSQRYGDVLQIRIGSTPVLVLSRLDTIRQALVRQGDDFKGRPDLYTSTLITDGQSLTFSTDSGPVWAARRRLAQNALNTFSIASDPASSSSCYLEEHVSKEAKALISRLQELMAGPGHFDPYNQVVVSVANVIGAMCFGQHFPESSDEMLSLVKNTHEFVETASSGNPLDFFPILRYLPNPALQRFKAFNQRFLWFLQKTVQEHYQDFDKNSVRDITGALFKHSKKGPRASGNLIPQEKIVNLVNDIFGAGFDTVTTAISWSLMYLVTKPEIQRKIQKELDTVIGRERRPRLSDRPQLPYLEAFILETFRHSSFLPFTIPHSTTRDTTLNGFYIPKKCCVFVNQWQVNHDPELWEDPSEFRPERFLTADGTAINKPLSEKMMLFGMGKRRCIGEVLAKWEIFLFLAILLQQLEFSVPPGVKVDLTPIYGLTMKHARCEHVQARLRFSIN
Chain of Cytochrome P450 3A4 (Homo sapiens) (P08684 whole entry, looked up): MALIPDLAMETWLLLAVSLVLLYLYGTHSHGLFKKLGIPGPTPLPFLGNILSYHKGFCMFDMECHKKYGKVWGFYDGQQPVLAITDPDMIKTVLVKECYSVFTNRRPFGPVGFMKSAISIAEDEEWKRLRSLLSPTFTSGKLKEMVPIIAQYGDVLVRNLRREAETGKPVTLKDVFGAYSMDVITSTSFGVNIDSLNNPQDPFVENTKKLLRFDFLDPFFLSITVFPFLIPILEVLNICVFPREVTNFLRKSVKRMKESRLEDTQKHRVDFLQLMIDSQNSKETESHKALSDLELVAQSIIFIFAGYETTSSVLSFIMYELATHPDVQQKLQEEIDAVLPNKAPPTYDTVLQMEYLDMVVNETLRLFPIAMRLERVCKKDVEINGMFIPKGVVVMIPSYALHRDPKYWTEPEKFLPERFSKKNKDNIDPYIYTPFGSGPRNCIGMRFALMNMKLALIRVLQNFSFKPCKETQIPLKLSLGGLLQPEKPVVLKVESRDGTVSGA
Chain of Lysosomal acid glucosylceramidase (Homo sapiens) (P04062 whole entry, looked up): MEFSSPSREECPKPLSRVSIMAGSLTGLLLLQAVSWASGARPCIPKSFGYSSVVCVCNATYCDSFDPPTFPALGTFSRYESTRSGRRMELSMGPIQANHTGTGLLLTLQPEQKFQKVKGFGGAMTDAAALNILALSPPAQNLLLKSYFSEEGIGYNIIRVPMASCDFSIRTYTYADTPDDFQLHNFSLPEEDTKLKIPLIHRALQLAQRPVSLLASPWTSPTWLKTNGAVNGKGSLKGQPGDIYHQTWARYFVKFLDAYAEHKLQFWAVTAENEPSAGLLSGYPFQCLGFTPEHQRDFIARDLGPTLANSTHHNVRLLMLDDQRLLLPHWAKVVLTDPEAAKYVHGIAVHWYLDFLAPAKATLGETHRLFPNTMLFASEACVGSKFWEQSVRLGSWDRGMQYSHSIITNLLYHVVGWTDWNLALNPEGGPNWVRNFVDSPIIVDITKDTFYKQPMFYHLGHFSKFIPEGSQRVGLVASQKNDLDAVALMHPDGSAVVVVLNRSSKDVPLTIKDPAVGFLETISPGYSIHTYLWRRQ
Chain of 3',5'-cyclic-AMP phosphodiesterase 4B (Homo sapiens) (Q07343 whole entry, looked up): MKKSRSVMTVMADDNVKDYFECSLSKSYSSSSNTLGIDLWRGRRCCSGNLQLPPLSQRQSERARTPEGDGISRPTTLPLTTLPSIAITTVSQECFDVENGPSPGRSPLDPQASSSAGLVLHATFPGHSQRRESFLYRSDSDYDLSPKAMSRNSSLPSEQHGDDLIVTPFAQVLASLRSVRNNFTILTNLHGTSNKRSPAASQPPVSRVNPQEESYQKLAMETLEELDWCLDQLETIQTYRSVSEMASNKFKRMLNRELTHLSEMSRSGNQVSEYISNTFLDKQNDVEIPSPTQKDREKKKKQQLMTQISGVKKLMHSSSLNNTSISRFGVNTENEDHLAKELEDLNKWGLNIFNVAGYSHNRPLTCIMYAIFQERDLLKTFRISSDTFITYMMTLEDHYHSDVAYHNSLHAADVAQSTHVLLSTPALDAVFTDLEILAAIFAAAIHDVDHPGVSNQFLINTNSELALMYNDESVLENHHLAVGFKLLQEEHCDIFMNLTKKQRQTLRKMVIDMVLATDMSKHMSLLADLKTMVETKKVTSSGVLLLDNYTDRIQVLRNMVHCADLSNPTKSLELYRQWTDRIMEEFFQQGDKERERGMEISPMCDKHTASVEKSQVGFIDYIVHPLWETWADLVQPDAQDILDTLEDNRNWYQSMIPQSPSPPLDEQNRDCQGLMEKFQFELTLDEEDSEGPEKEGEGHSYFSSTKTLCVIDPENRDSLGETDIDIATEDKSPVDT
Chain of Dual specificity protein kinase CLK4 (Homo sapiens) (Q9HAZ1 whole entry, looked up): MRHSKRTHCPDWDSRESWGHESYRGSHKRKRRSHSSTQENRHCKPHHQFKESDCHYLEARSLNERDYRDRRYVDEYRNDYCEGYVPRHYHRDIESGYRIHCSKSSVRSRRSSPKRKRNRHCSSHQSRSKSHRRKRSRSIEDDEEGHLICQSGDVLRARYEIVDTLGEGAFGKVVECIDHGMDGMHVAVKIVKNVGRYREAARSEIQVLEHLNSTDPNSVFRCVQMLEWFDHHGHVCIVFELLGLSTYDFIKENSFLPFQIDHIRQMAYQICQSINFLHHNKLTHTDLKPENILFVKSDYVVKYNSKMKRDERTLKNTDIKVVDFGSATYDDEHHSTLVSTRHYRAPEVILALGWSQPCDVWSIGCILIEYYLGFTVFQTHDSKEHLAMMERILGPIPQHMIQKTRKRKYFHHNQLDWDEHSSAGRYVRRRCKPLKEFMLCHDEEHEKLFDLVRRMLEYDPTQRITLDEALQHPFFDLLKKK
Chain of Glucocorticoid receptor (Homo sapiens) (P04150 whole entry, looked up, the tested form may be a part): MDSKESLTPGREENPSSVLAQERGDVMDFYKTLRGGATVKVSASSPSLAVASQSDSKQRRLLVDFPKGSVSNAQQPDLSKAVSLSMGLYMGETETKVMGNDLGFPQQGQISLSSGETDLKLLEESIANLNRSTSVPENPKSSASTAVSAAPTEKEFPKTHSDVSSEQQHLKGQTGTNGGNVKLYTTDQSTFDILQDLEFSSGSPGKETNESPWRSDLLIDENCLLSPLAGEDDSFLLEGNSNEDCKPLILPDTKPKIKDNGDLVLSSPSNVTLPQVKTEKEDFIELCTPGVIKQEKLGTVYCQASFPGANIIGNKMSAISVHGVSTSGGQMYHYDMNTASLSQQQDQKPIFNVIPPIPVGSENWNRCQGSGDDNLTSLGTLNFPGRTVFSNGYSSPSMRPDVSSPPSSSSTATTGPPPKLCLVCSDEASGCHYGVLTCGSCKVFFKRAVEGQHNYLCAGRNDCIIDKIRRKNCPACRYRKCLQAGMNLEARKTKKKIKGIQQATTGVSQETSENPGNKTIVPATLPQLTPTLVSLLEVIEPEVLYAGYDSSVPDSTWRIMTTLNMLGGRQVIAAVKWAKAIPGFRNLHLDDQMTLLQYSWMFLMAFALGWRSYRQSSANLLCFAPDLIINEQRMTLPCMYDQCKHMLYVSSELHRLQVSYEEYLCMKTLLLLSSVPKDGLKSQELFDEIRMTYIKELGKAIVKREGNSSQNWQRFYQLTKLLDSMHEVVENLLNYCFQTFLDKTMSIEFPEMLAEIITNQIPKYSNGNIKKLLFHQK
Chain of Ubiquitin carboxyl-terminal hydrolase 1 (Homo sapiens) (O94782 whole entry, looked up): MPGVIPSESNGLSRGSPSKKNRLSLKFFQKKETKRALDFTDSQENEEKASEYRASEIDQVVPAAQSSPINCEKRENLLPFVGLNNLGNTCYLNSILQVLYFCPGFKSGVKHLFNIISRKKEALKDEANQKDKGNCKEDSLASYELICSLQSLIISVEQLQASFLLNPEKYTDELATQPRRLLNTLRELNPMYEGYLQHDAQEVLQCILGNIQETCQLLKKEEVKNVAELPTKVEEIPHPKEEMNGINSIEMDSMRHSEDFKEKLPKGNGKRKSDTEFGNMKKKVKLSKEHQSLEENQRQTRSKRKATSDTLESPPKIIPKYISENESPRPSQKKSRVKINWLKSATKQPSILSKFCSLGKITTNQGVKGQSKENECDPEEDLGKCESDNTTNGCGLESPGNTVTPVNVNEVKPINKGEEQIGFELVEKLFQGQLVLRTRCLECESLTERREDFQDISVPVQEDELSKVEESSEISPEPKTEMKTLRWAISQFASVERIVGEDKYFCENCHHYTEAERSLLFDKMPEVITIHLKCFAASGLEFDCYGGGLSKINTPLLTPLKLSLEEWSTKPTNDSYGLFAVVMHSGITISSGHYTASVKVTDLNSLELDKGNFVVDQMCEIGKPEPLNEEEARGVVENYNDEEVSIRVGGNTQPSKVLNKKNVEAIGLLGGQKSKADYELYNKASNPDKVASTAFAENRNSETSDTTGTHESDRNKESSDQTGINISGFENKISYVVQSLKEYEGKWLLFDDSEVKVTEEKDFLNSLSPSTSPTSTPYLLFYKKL
Chain of Cytochrome P450 2C19 (Homo sapiens) (P33261 whole entry, looked up): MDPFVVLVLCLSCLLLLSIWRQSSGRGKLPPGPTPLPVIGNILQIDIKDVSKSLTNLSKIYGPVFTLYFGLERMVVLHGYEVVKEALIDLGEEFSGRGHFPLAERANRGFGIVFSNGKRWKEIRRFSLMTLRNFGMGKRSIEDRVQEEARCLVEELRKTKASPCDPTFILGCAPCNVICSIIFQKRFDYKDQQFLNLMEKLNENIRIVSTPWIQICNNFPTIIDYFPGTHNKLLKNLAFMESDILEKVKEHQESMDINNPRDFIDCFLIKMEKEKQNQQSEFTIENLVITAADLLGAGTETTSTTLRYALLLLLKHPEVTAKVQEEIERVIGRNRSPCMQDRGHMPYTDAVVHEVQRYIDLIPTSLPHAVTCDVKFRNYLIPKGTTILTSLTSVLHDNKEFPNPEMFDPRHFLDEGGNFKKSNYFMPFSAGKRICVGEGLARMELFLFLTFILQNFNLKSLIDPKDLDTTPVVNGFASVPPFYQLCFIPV

SMILES	Potency [1]	activity change, negative = inhibition [2]	Potency [3]	activity change, negative = inhibition [4]	activity, negative = inhibition [5]	Potency [6]	Potency [7]	Potency [8]	Potency [9]	Potency [10]	activity change, negative = inhibition [11]	max response [11, 18] [%]	max response [11, 19] [%]	Potency [12]	Potency [13]	Potency [14]	Potency [15]	Potency [16]	Potency [17]
COc1ccccc1-c1ccc2ncnc(NCCNC(C)=O)c2c1	> 11.4 µM (inactive)	11.9% (inactive)	5.01 µM (active)	3.1% (inactive)	-8.48% (inactive)	> 46 µM (inactive)	> 46 µM (inactive)	inactive	inactive	inactive	1.76% (inactive)	-6.93	-7.23	11.2 µM (active)	15.8 µM (active)	inactive	–	–	–
COCCNc1ncnc2ccc(-c3ccccc3C(F)(F)F)cc12	–	15.6% (inactive)	1.58 µM (active)	18.9% (inactive)	-11.6% (inactive)	–	> 46 µM (inactive)	inactive	–	inactive	-1.49% (inactive)	-4.06	-5.73	25.1 µM (active)	31.6 µM (active)	inactive	6.31 µM (active)	–	–
N#Cc1cccc(-c2ccc3ncnc(NCCN4CCOCC4)c3c2)c1	> 11.4 µM (inactive)	1.43% (inactive)	–	19.4% (inactive)	–	> 46 µM (inactive)	> 46 µM (inactive)	inactive	inactive	–	4.75% (inactive)	5.88	7.51	12.6 µM (active)	8.91 µM (active)	inactive	–	–	–
CN1CCN(c2ncc3nc(-c4ccc(F)cc4)c(=O)n(C4CC4)c3n2)CC1	> 11.4 µM (inactive)	9.67% (inactive)	12.6 µM (active)	24.4% (inactive)	18.6% (inactive)	> 9.22 µM (inactive)	> 46 µM (inactive)	inactive	inactive	–	-0.731% (inactive)	7.24	4.22	inactive	inactive	inactive	–	inactive	–
COc1cccc(-c2ccc3ncnc(NCCc4c[nH]c5ccc(OC)cc45)c3c2)c1	> 11.4 µM (inactive)	–	3.98 µM (active)	-6.66% (inactive)	–	> 46 µM (inactive)	> 46 µM (inactive)	–	inactive	inactive	-3.93% (inactive)	-24.6	-27.9	5.01 µM (active)	3.98 µM (active)	inactive	3.16 µM (active)	1.26 µM (active)	–
COc1ccc(CNc2ncnc3ccc(-c4ccc(C(=O)N(C)C)cc4)cc23)c(OC)c1	> 11.4 µM (inactive)	-13.6% (inactive)	–	28.3% (inactive)	-9.48% (inactive)	> 46 µM (inactive)	> 46 µM (inactive)	inactive	–	inactive	1.13% (inactive)	11.2	9.92	inactive	–	inactive	–	2.51 µM (active)	inactive
